Data published in PubChem BioAssay AID777 (Sanford-Burnham Center for Chemical Genomics, 2007).
Hit rate of the full screen: of about 96,000 compounds, about 19,000 (20%) were called active. These entries were drawn from the full list. Values without a mark were called inactive.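 How the source made its calls: active means blocking of liver enzyme CYP2C9 beyond about 50% at 5 µM (limit read from the data); inactive means the rest.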

What follows are compounds tested against Cytochrome P450 2C9 (Homo sapiens) (UniProt P11712) (assay: blockers of cytochrome P450 2C9 activity – biochemical, luminescence, ADME assay, primary screen (AID 777)). Details: CYP2C9 Supersomes, luciferin-H conversion, at 5 µM, hits give high values.
Cytochrome P450 2C9 (Homo sapiens), sequence (P11712 whole entry, looked up): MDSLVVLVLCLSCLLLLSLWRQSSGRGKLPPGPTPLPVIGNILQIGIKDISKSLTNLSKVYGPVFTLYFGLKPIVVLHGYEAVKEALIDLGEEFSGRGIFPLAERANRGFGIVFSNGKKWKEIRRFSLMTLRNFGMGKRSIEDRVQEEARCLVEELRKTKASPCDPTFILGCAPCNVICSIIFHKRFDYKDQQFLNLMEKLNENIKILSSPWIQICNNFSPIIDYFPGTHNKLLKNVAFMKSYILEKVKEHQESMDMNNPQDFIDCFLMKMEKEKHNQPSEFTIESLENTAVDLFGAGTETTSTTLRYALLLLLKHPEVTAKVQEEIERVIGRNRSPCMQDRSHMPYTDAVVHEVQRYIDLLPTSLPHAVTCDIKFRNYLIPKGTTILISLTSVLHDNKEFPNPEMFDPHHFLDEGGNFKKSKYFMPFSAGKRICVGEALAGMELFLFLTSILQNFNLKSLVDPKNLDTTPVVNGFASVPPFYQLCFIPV

| SMILES | inhibition |
| --- | --- |
| C=CCn1c(SCc2cc(C(=O)OC)c(C)o2)nnc1-c1ccncc1 | 57.4% (active) |
| N#Cc1ccc(-c2ccc(Cl)cc2)nc1Oc1ccc(F)cc1 | 6.8% |
| Cc1cc(C)c2c3c(sc2n1)C(c1ccccc1)C(C#N)=C(N)O3 (stereo unspecified) | 11% |
| CCC1=C/C(=C\c2ccc3c(c2)OCO3)C(=O)S1 | 16.7% |
| O=C1CCCc2c1[nH]c1ccc(Br)cc21 | 19.2% |
| COc1ccc2[nH]c(=O)c(CN(CC3CCCO3)C(=O)Nc3ccccc3)cc2c1 (stereo unspecified) | 19.4% |
| O=C(c1ccc(Cl)cc1)c1ccc(OCC(O)CN2CCCCC2)cc1 (stereo unspecified) | 7.1% |
| CCOC(=O)CSc1nc2c(c(=O)n(C)c(=O)n2C)n1Cc1ccccc1F | 60.5% (active) |
| O=S(=O)(O)c1nc2ccccc2n1Cc1ccc(Cl)cc1 | 43.6% |
| CCOc1ccccc1C(=O)NCc1ccco1 | -0.6% |
| CCC1(CC)NC(=O)N(CC(=O)OCC(=O)Nc2ccc(C(F)(F)F)cc2)C1=O | -10.3% |
| COc1ccc(NC(=O)CN(C)S(=O)(=O)c2ccccc2)cc1OC | 21.2% |
| O=C(NCc1cn2ccsc2n1)Nc1ccc(Cl)cc1 | 13.6% |
| O=C(NC1(C(F)(F)F)NC(=O)N(Cc2cccnc2)C1=O)c1ccccc1Cl (stereo unspecified) | 2.6% |
| CSc1ccc(/C=N\NC(=O)COc2ccc(Cl)cc2Br)cc1 | 36% |
| COCCNc1nc(-n2nc(C)cc2C)nc2sc3c(c12)CCCC3 | 16.5% |

| SMILES | inhibition |
| --- | --- |
| CCc1c(C)n([O-])c2c([n+]1=O)CCCCC2 | -11.5% |
| CCn1c(=O)cc(O)c2ccccc21 | -18.7% |
| O=C(NCc1ccccn1)c1ccc2nc(-c3ccco3)c(-c3ccco3)nc2c1 | 67.3% (active) |
| CC(NC(=O)C1CCC(CNc2c(N3CCOCC3)c(=O)c2=O)CC1)c1ccccc1 (stereo unspecified) | -6.7% |
| O=C(NC1CCCCC1)C1CCCN(S(=O)(=O)c2cccs2)C1 (stereo unspecified) | 68.3% (active) |
| COc1ccc(CCN2CNc3c(c(=O)n(C)c(=O)n3C)C2)cc1OC | -29.7% |
| CC(=O)Oc1cc2c(C(=O)NCCN3CCOCC3)c(C)oc2c2ccccc12 | 24.6% |
| COc1ccccc1OCCOc1ccc(/C=N/n2cnnc2)cc1 | 44.5% |
| Cc1cc([N+](=O)[O-])c(-c2ccc(/C=N/n3cnnc3)o2)cc1Cl | 77% (active) |
| O=C(C1CCC1)N1CCc2cc(S(=O)(=O)NCc3cccnc3)ccc21 | 32.9% |
| COc1ccc(SCc2noc(C(=O)NCC3CCCO3)c2C(=O)O)cc1 (stereo unspecified) | 20.1% |
| CC(Sc1nncn1C)C(=O)Nc1ccccc1-c1ccccc1 (stereo unspecified) | 15.8% |
| O=C(CCCn1c(SCC(=O)c2ccc(F)cc2)nc2ccccc2c1=O)NCc1ccco1 | 95% (active) |
| Cc1ccc(F)cc1NC(=O)c1ccc2c(c1)OCO2 | 5.7% |
| Cc1[nH]nc(-c2ccc(OCc3cnn(-c4ccccc4)c3)cc2O)c1Oc1ccc(Cl)cc1 | 66.2% (active) |
